This excerpt belongs to a sample that is enriched for hits.
ST2 inh: IL1RL1 inhibition. Q01638. AlphaLISA ST2-Fc/biotin-IL-33 interaction, 1 h. inhibition, % for hits at 17 µM. hit rate 2.3% among 78,000; in the data active = inhibition above about 30%
Target sequence (Q01638 whole entry, looked up): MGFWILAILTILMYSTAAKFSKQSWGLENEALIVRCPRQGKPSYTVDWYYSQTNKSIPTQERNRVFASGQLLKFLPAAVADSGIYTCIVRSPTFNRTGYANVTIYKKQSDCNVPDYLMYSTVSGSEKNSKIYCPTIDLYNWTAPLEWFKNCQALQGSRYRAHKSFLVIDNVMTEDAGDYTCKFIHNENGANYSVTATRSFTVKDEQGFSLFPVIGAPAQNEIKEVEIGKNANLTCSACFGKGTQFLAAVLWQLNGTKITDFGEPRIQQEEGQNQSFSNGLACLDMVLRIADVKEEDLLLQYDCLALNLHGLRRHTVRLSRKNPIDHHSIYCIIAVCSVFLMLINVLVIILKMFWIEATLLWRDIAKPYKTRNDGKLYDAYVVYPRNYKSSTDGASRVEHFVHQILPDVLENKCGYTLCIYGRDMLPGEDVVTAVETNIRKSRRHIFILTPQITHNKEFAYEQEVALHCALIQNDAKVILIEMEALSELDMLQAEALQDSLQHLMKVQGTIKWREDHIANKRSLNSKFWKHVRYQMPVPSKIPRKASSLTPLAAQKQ
* = called active by the depositor; i = inactive; ! = not confirmed by another sample.

SMILES | ST2 inh
COc1cc2c(cc1OC)C(C)N(C(=O)c1ccc([N+](=O)[O-])cc1)CC2 (stereo not drawn) | i
Cc1ccc(-n2c(=O)c3sccc3n(Cc3ccccc3)c2=O)cc1 | i
CC(C)c1ccc2c(c1)CCC1[C@](C)(C(=O)O)CCC[C@]21C (stereo partly drawn) | i
O=C(CS(=O)(=O)c1cccc2nsnc12)Nc1ccccc1Br | i
CC(CS(=O)(=O)CC(C)N1CCCCC1)N1CCCCC1 (stereo not drawn) | i
CCOC(=O)CC(=O)CSc1nc(-c2ccccc2)ccc1C#N | i
COc1cc2c3c(c1)C(C)=CC(C)(C)N3C(=O)C2=O | 70%*
Cn1nnnc1SCCNC(=O)CC1COCCN1 (stereo not drawn) | i
CC(=O)c1ccc(NC(=O)c2cccc(Cl)c2)cc1 | i
N#CCN(CC#N)C(=O)c1ccc([N+](=O)[O-])cc1Cl | i
O=C(C1=CCCC1)N1CCC(c2nc(-c3cccnc3)ncc2-c2ccccc2)CC1 | i
COc1cc(/C=C2\C(=O)Nc3ccc(Br)cc32)cc([N+](=O)[O-])c1O | 31%*
COc1cc(C)c(S(=O)(=O)N2CCN(c3nc(C)cc(N4CCCCC4)n3)CC2)cc1C | i
CCSc1nc(CC(=O)NCc2sc(C)nc2CC)cs1 | 31%*
COc1ccc(/C=c2\sc3nnc(-c4ccccc4Cl)n3c2=O)cc1 | i
C[C@@H]1C(=O)O[C@H]2[C@H]1CC[C@@]1(C)Cc3sc(NC(=O)c4ccc(N(C)C)cc4)nc3[C@@H](C)[C@H]21 | i
O=C(COc1ccc(-c2ccccc2)cc1)Nc1ncn[nH]1 | i
CCOC(=O)c1[nH]c2ccccc2c1NC(=O)C(C)C | i
O=[N+]([O-])c1ccc(N2CCN(Cc3cccnc3)CC2)cc1 | i
CSc1cccc(NC(=O)c2ccc(N(Cc3ccccc3Cl)S(C)(=O)=O)cc2)c1 | i
O=C(NCCN1CCOCC1)Nc1ccc(Cl)cc1 | i
COc1nc2c(cc1C(=O)N1CC(c3cccnc3)C1)CCC2 | i
O=C(COc1ccccc1Cl)Nc1ccc(NC(=O)c2ccc(Cl)cc2Cl)cc1 | i
COc1ccccc1N1CCN(C(=O)c2cc(Br)ccc2Cl)CC1 | i
CN(C(=O)c1cc2c(=O)oc3ccccc3c2s1)C1CCCCC1 | i
SMILES | ST2 inh
CN(CCCNC(=O)Cn1nc(-c2ccccc2)ccc1=O)Cc1ccccc1 | i
Brc1ccc(-c2cc3ccccn3c2)cc1 | 34%*
NC(=O)c1ccc(C(F)(F)F)nc1N1C[C@@H]2[C@H](C1)[C@H]1CC[C@@H]2O1 | i
COc1ccc(-n2ccc3ccccc32)cc1 | i
CC(=O)C1=NN(c2ccccc2C)C2C(=O)N(c3ccc(C)cc3)C(=O)C12 (stereo not drawn) | i
CC(=O)c1cccc(NC(=O)c2noc3c2CC(C(C)(C)C)CC3)c1 (stereo not drawn) | i
O=C(Nc1ccc(N2CCCC2)cc1)c1cc(Br)ccc1Cl | 34%*
CC(C)C(=O)N1c2ccccc2NC2=C(C(=O)CCC2)C1c1ccco1 (stereo not drawn) | 30%*
O=C(NCc1cccs1)C1C2C=CC3(CN(Cc4cccs4)C(=O)C13)O2 (stereo not drawn) | i
COc1ccc(/C=C2/C(=O)N=C(N)N2C)cc1OC | i
CCCCC1(C)OC(=O)C(=Cc2ccc(N(CC)CC)cc2)C(=O)O1 (stereo not drawn) | 33%*
Cc1oc(C(C)C)cc1C(=O)NCCC1CCCN(C)C1 (stereo not drawn) | i
COc1cccc(-n2cc(CN(C)Cc3cnc(N(C)C)nc3)cn2)c1 | i
O=[N+]([O-])c1ccc(Sc2c(-c3ccccc3)nc3sccn23)cc1 | 32%*
Cc1c(CN2CCC3(CC2)C(=O)NCCN3C)[nH]c2c(C)cccc12 | 30%*
CCOc1ccc(NC(=O)Nc2cccc(Cl)c2)cc1 | i
CCN(CC)c1ccc(C=C2C(=O)OC(C)(C(C)(C)C)OC2=O)cc1 (stereo not drawn) | 43%*
Cc1ccc(CNC(=O)CCCn2c(=O)c3sccc3n(Cc3cccc(C)c3)c2=O)cc1 | i
O=C1C=CC(=NS(=O)(=O)c2ccccc2)C=C1Br | 31%*
C(=Nc1cc(-c2ccccc2)nn1-c1ccccc1)c1cccnc1 | 33%*
CCC(C)NC(=O)c1oc2ccc(S(=O)(=O)N(CC)CC)cc2c1C (stereo not drawn) | i
Cc1ccc2[nH]nc(C(=O)NCCS(=O)(=O)N(C)C)c2c1 | i
O=[N+]([O-])c1cccc(Nc2ccccc2)c1 | 33%*
CCOc1ccccc1/C=C1\N=C(c2ccc(OC)c([N+](=O)[O-])c2)OC1=O | i
Fc1ccccc1OCCN1CCNCC1 | i
Cc1cc(-c2cc(N)nc3[nH]ccc23)cnc1N | i
COc1cccc(NC(=O)O[C@@H]2CO[C@H]3[C@@H]2OC[C@@H]3Nc2nccc(-c3ccc(-c4ccccc4)cc3)n2)c1 | i
CC(=O)Nc1ccc(C(=O)Nc2ccccc2)c(NC(C)=O)c1 | i
